A selection: hits, their analogues and other compounds. The true share with any hit is near 18%.
TDP1 cell CPT: growth inhibition of DT40 Tdp1-/-;hTDP1 cells with camptothecin (screen for TDP1 inhibitors); chicken DT40 Tdp1-/-;hTDP1 cells + 20 nM CPT, ATP luminescence, 48 h; Potency, µM (titrated, usually from 46.2 µM), without a hit: at the top dose activity change, negative = growth inhibition, actives largely listed as inhibitors; 420,000 tested, 12% active; also: potency is read from the fitted curve at half-maximal effect; % is scaled to controls: 0 for no effect and ±100 for the full control effect; nearly all actives have a fitted effect of over 55% in size
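Cell growth measured by CellTiter-Glo luminescence after a minimum 48 h, 37 C compound exposure with 20 nM CPT in Tdp1-knockout DT40 cells stably expressing hTDP1, seeded 400/well; qHTS titration format.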
TDP1 inh: TDP1 (human) enzyme inhibition; AID 485290; 350,000 tested, 0.28% active; Q9NUW8; recombinant TDP1, AlphaScreen DNA substrate cleavage; Potency, µM (doses to about 130 µM), for the others: at the top dose activity change, negative = inhibition, most hits filed as inhibitors; also: potency is read from the fitted curve at half-maximal effect; % is scaled to controls: 0 for no effect and ±100 for the full control effect; nearly all actives have a fitted effect of over 40% in size
Target sequence (Q9NUW8 whole entry, looked up): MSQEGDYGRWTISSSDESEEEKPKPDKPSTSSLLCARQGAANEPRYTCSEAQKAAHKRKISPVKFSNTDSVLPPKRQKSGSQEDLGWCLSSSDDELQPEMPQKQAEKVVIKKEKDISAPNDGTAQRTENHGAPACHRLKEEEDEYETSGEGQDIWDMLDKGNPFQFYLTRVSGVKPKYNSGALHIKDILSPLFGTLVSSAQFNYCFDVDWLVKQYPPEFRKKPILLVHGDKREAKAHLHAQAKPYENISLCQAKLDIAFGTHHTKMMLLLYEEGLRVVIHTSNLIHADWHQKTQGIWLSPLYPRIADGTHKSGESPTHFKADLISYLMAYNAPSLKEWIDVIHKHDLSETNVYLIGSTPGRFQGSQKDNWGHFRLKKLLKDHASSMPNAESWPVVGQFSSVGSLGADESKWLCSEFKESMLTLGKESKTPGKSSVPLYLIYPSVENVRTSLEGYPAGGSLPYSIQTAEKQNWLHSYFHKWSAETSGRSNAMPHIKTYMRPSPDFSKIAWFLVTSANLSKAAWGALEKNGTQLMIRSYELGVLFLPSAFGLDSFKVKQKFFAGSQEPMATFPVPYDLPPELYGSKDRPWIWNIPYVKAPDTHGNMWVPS
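Here, a 5' biotin and 3' phosphotyrosine-FITC DNA oligonucleotide reports Tdp1 activity: intact substrate bridges AlphaScreen beads, while cleavage leaves a 3' phosphate and drops signal. All incubations at room temperature.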
TGFb inhibitor: blocks TGF-b signaling | HepG2 CAGA-GFP TGF-b/SMAD3 reporter, GFP fluorescence, 18 h; TGF-beta stimulated, 500 pg/mL final | Potency, µM (highest dose often 46.1 µM), without a hit: at the top dose activity, negative = inhibition, actives largely listed as inhibitors | 410,000 tested, 1.2% active | AID 588855; also: potency is read from the fitted curve at half-maximal effect; % is scaled to controls: 0 for no effect and ±100 for the full control effect; nearly all actives have a fitted effect of over 65% in size
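Inhibition was scored as loss of TGF-beta-induced (500 pg/mL final, 18 hours, 37 degrees C) GFP in HEPG2 cells carrying a CAGA-GFP reporter, in DMEM with 1% FBS. Well GFP was summed per cell; Activity was normalised to unstimulated and stimulated DMSO wells, then concentration-response fitting.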
IL1B secr inh: inflammasome signaling inhibition, IL-1 beta readout. THP-1 LPS/ATP IL-1B secretion, AlphaLISA, 16 h; active compounds read low. activity change, % at 57.5 µM. 360,000 tested, 4.7% active. AID 743279; in the data active = activity change below about -50%; inconclusive = mostly about -30% to -49%; also: % is scaled to controls: 0 for no effect and ±100 for the full control effect
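Secreted IL-1B measured by AlphaLISA bead assay after 16 h compound exposure of THP-1 cells; compounds (final up to 57.5 uM) added 1 h before LPS (250 ng/mL) and ATP (1.25 mM) stimulation; lower signal means less secretion.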
TDP1 cell noCPT: qHTS for Inhibitors of human tyrosyl-DNA phosphodiesterase 1 (TDP1): qHTS in cells in absence of CPT. Potency, µM (series often up to 46.2 µM), for inactives: at the highest dose activity change, negative = growth inhibition, actives largely listed as inhibitors. DT40 Tdp1-/- hTDP1 cells, no CPT, ATP luminescence, 48 h. 420,000 tested, 15% active. AID 686978, 2013; also: potency is read from the fitted curve at half-maximal effect; % is scaled to controls: 0 for no effect and ±100 for the full control effect; nearly all actives have a fitted effect of over 55% in size
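No-CPT arm: Tdp1-/-;hTDP1 DT40 cells (400/well) plus compounds, incubated ≥48 hr at 37 °C. Readout CellTiter-Glo luminescence.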
HepG2 viability: HepG2 cytotoxicity, counter-screen for TGF-b inhibitors; HepG2 CAGA-GFP viability, ATP luminescence, 18 h; 410,000 tested, 0.76% active; Potency, µM (doses to about 46.1 µM), for the others: top-dose activity change, negative = cytotoxicity, most hits filed as cytotoxic; also: potency is read from the fitted curve at half-maximal effect
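CellTiter-Glo luminescence gave cytotoxicity after 18 hours at 37 degrees C. The cells were HepG2 CAGA-GFP in 1% FBS DMEM, stimulated with 500 pg/mL TGF-beta after compound addition. %Activity was normalised to no-cell wells (complete cell-killing) and DMSO (no toxicity), and curves were fitted and classified.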
* = called active by the depositor; ? = inconclusive; . = no result given; [ ] = remark or other dose. Unless noted, calls follow the shape of the dose curve; as a rule, active = well fitted curve in the direction sought with a large enough effect; inconclusive = small, poorly fitted or top-dose-only effect, or another doubt; inactive = no such curve, though single readings can be large; an effect the other way counts as inactive or inconclusive.

SMILES	TDP1 cell CPT	TDP1 inh	TGFb inhibitor	IL1B secr inh	TDP1 cell noCPT	HepG2 viability
O=c1c2ccccc2ncn1Cc1ccccc1	17.8%	5.9%	16.8%	12.0	9.0%	18.0%
COc1cc(OC)c(N(C)S(=O)(=O)c2cccc(C(=O)NC(C)C3CC4CCC3C4)c2)cc1Cl (stereo not given)	18.4µM*	0.6%	-1.9%	18.3	23.1µM*	2.6%
CCOC(=O)N1CCN(CCC(=O)Nc2cc(C)ccc2C)CC1	-9.1%	3.7%	-0.4%	14.9	11.4%	-5.1%
O=C(N/N=C/c1ccccc1O)C(=O)N1CCCCCC1	?	4.6%	3.5%	163.9	?	-13.2%
CCS(=O)(=O)c1ccc2oc(SCC(=O)N3CCCCC3)nc2c1	-19.2%	5.9%	-8.1%	34.7	?	14.0%
COc1ccc(CNC(=O)C2CCN(S(=O)(=O)c3cccc4nsnc34)CC2)cc1	-15.4%	-0.3%	17.0%	-6.6	?	2.5%
COc1ccc(Nc2nc(N)nc(CN3CCN(c4ccc(F)cc4)CC3)n2)cc1	?	6.2%	?	?	14.6µM*	-34.1%
CCc1cc(C(=O)N(CC)CC(=O)Nc2ccc(OC)cc2)sc1C	-16.5%	0.6%	-7.1%	-4.5	-18.4%	7.2%
COc1ccc2c(-c3cnc(N4CCOCC4)nc3)c(-c3ccc(S(C)(=O)=O)cc3)sc2c1	14.6µM*	-0.1%	6.8%	-29.3	14.6µM*	-20.8%
Cc1ccc(NC2=NC(c3ccccc3)n3c(nc(C)cc3=O)N2)c(C)c1 (stereo not given)	-14.5%	-1.0%	16.1%	-74.4*	-7.2%	1.6%
c1ccc2c(C(c3c[nH]c4ccccc34)c3c[nH]c4ccccc34)c[nH]c2c1	?	.	?	.	?	-109.5%
C=CC[C@H]1CC(C)=C[C@H](CC=C)N1	13.2%	2.6%	11.7%	14.0	0.8%	-1.9%
CCC(=O)Nc1ccc(Nc2nc(C)c([N+](=O)[O-])c(Nc3ccc(NC(=O)CC)cc3)n2)cc1	8.2µM*	1.8%	-9.5%	6.5	6.51µM*	3.3%
COc1cc(OC)c(N(C)S(=O)(=O)c2cccc(C(=O)OCC(=O)c3c[nH]c4ccccc34)c2)cc1Cl	?	6.8%	-27.6%	13.2	23.1µM*	-25.7%
CC(C)OC(=O)C1Cc2ccccc2CN1S(=O)(=O)c1cccs1 (stereo not given)	-27.7%	.	-9.6%	3.0	?	-4.5%
O=C(N/N=C/c1ccccc1[N+](=O)[O-])c1ccc2nc[nH]c2c1	0.5%	-3.5%	3.9%	-15.8	-14.3%	-0.5%
COc1cccc(CN(C)C(=O)c2[nH]c(C)c(C(C)=O)c2C)c1OC	18.4µM*	.	-6.7%	52.9	11.6µM*	-22.1%
O=C(Nc1ccccc1N1CCN(c2ccc(F)cc2)CC1)c1ccccc1	23.1µM*	-7.0%	-2.1%	?	18.4µM*	3.9%
O=c1[nH]c(COc2ccc(Cl)cc2Br)nc2ccccc12	23.1µM*	4.2%	?	14.8	?	-21.2%
CCc1ccc(C(=O)c2cn(CC(=O)Nc3ccc(Cl)cc3)c3cc4c(cc3c2=O)OCO4)cc1	14.6µM*	1.3%	?	.	16.4µM*	-5.2%
Cc1ccc(C)c(NC(=O)CN(C)C(=O)c2cccc(N3C(=O)CCC3=O)c2)c1	14.2%	-3.9%	2.5%	8.1	-11.8%	7.5%
CCc1nc2ccc(C(=O)N(CC)CCN(C)C)cn2c1N(C)Cc1cccs1	-11.6%	.	-4.5%	-14.0	-18.2%	-4.1%
CN(C)Cc1ccccc1-c1cc(NCc2cccs2)ncn1	-4.2%	.	.	.	30.2%	.
CSc1ccc(CNc2ncc(-c3ccccc3)n2C)cc1	?	4.7%	0.0%	.	18.4µM*	-36.2%
Cc1cccc(C(=O)NNC(=O)c2ccccc2C)c1	1.0%	7.6%	4.8%	-6.6	0.4%	-1.3%
SMILES	TDP1 cell CPT	TDP1 inh	TGFb inhibitor	IL1B secr inh	TDP1 cell noCPT	HepG2 viability
COc1ccc(N(CC(=O)N2CCN(c3cccc(C)c3)C(C)C2)S(=O)(=O)c2c(C)n[nH]c2C)cc1 (stereo not given)	?	5.3%	-10.3%	-60.9*	?	-16.5%
Cc1ccc2oc(=O)c3cc(C(=O)NCCCN4CC(C)CC(C)C4)sc3c2c1 (stereo not given)	?	0.5%	-17.0%	-82.9*	?	-20.9%
O=[N+]([O-])c1ccc(Sc2ccc(Cl)c(Cl)c2)nc1	?	7.4%	7.2%	-58.1*	-29.4%	-16.6%
CC(C)[C@H]1COC(NC2=N[C@@H](C(C)C)CO2)=N1	6.8%	.	-9.4%	-0.1	-26.3%	0.5%
CN(C)CCCn1c2c(c(SCC(=O)Nc3cccc4ccccc34)nc1=O)CCCC2	-6.0%	-10.2%[0.505 µM]	-3.2%	-97.4*	-16.2%	-40.6%
CC(C)N1C(=O)S/C(=C/c2cccnc2)C1=O	-25.1%	0.0%	-15.7%	-29.1	-29.5%	-32.2%
Cc1c(CC(C)(C)C(=O)O)n(Cc2ccc(Cl)cc2)c2ccc(F)cc12	0.1%	16.7%	.	.	-18.5%	.
Cc1ccc(C2C(C#N)=C(N)Oc3cc(C)oc(=O)c32)o1 (stereo not given)	18.4µM*	-2.4%	4.2%	-5.5	18.4µM*	-0.2%
Cn1cnc([N+](=O)[O-])c1Sc1ncn[nH]1	18.4µM*	-5.1%	25.0%	0.0	16.4µM*	0.6%
CC(=O)c1ccc2c(c1)OCCOCCOc1ccccc1OCCOCCO2	18.4µM*	6.3%	0.5%	-15.0	23.1µM*	-12.7%
